Counter-ions that a name gives are not always drawn. ± gives the standard deviation or the standard deviation of the averaged measurements.
What was measured:
Settings in all cases: 25 µM; exposure: 24-48 hpf
[1] = tested on: Danio rerio Tg(wt1b:EGFP) embryo, pronephros; test: glomerular separation, fold change vs DMSO control; higher = glomeruli further apart (abnormal)
Method in brief: (§1)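 From 24 to 48 hpf, at 28.5°C, dechorionated Tg(wt1b:EGFP) zebrafish embryos sat in HEPES-buffered E3 with 0.003% PTU carrying 25 μM compound and 0.5% DMSO. Their pronephroi were imaged dorsally in 96-well plates filled with agarose, using 470 nm light and 10 z-slices. A Fiji macro measured distances and angles between 16 reference points that were set manually on maximum projections, and any value more than 2 SD from its feature mean was excluded. Features are expressed as fold change relative to the mean of DMSO-treated embryos imaged on the same day.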

[2] = tested on: Danio rerio Tg(wt1b:EGFP) embryo, pronephros; test: glomerular width (mean of left and right), fold change vs DMSO control; higher = wider glomerulus
Method in brief: as §1

[3] = tested on: Danio rerio Tg(wt1b:EGFP) embryo, pronephros; test: fraction of imaged embryos annotated as normal kidney; higher = less nephrotoxic; extreme values may be limits of the assay
Method in brief: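 From 24 to 48 hpf at 28.5°C, dechorionated Tg(wt1b:EGFP) zebrafish embryos in 12-well plates were kept in 5 mM HEPES-buffered E3 with 0.003% PTU, 0.5% DMSO and 25 μM compound. Pronephroi were imaged by widefield fluorescence at 470 nm and judged by eye from maximum projections. Reported is the proportion of embryos per treatment in the normal-kidney category.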

[4] = tested on: Danio rerio Tg(wt1b:EGFP) embryo, pronephros; test: pronephric angle neck segment to proximal convoluted tubule (mean of left and right), fold change vs DMSO control; higher = larger pronephric angle
Method in brief: as §1

Row | Compound | glomerular separation [1] | glomerular width [2] | fraction of imaged embryos annotated as normal kidney [3] | pronephric angle neck segment [4]
1 | O=C(c1ccccc1)c1ccc2n1CCC2C(=O)O (centres undefined) [Ketorolac tromethamine] | 1 ± 0.43 | 1.15 ± 0.013 | 0.667 | 1.04 ± 0.025
2 | NC(=O)N1c2ccccc2C=Cc2ccccc21 [Carbamazepine] | 0.842 ± 0.19 | 0.99 ± 0.04 | 0.667 | 0.955 ± 0.025
3 | O=C1c2c(O)cccc2Cc2cccc(O)c21 [Anthralin] | 0.949 ± 0.28 | 0.986 ± 0.02 | 0.909 | 1.06 ± 0.014
4 | Cn1c(=O)c2[nH]cnc2n(C)c1=O [Aminophylline] | 0.664 ± 0.15 | 0.992 ± 0.021 | 1 | 0.871 ± 0.011
5 | CC(NCCc1ccc(O)cc1)C(O)c1ccc(O)cc1 (centres undefined) [Ritodrine hydrochloride] | 1.03 ± 0.28 | 0.952 ± 0.012 | 0.833 | 1.038 ± 0.0019
6 | Nc1nc(Cl)nc2c1ncn2[C@H]1C[C@H](O)[C@@H](CO)O1 [Cladribine] | 0.896 ± 0.38 | 0.945 ± 0.021 | 0.909 | 1.005 ± 0.0066
7 | COC(=O)Nc1nc2cc(C(=O)c3cccs3)ccc2[nH]1 [Nocodazole] | 1.86 ± 0.67 | 0.523 ± 0.024 | 0 | 1.87 ± 0.13
8 | COc1cc(-c2ccc(=O)[nH]n2)ccc1OC(F)F [Zardaverine] | 1.12 ± 0.48 | 0.9712 ± 0.0072 | 0.583 | 0.994 ± 0.013
9 | CC(C)(C)NC[C@@H](O)COc1cccc2c1CCCC2=O [(+) -Levobunolol hydrochloride] | 0.984 ± 0.46 | 0.935 ± 0.054 | 0.75 | 1.03 ± 0.015
10 | CN(C)CCCSC(=N)N [Dimaprit dihydrochloride] | 0.745 ± 0.36 | 1.05 ± 0.052 | 0.75 | 1 ± 0.022
11 | CC(CCc1ccc(O)cc1)NCCc1ccc(O)c(O)c1 (centres undefined) [Dobutamine hydrochloride] | 0.82 ± 0.23 | 0.999 ± 0.032 | 1 | 0.997 ± 0.078

From the supplement of paper PMC7366291
